PubChem BioAssay AID588795 (National Center for Advancing Translational Sciences (NCATS), 2011)
Hit rate of the full screen: of about 390,000 compounds, about 1,400 (0.36%) were called active. About 2% were inconclusive and are not listed. This is one part of a sample in which actives are shown more often than they occur. Calls come from the whole dose curve; as a rule, active = well fitted inhibition curve with a large enough effect; inconclusive = small, poorly fitted or top-dose-only effect; inactive = no such curve, though single readings can be large or run the other way.

Each molecule was assayed against Flap endonuclease 1 (Homo sapiens) (UniProt P39748) (assay: qHTS Assay for the Inhibitors of Human Flap endonuclease 1 (FEN1).). Conditions: Recombinant FEN1 flap cleavage, fluorescence, 15 min; series mostly up to 114 µM; activity change, negative = inhibition: at the top concentration.
Sequence of Flap endonuclease 1 (Homo sapiens) (P39748 whole entry, looked up): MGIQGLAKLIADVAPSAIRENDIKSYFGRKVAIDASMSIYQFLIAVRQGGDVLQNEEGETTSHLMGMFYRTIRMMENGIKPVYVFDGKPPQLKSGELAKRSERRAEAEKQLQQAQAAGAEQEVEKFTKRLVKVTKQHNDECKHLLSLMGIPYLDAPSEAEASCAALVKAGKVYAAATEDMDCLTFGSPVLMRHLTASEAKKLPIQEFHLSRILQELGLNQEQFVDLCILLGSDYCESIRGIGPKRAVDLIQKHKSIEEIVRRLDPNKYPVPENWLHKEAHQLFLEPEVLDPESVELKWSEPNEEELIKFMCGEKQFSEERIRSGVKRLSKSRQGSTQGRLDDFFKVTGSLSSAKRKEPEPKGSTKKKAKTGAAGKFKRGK
Summary of the method: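 FEN1 at 10 nM preincubated with compounds 15 min at room temperature, then flap DNA substrate added at 50 nM final. Signal read at 0 and 15 min; concentration-response fitted with four-parameter Hill equation.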
% is set by controls: 0 for no effect and ±100 for the full control effect; potency is the fitted concentration of half-maximal effect.
Note: nearly all actives have a fitted effect of over 65% in size.

Q: For `COc1ccccc1NC(=O)Nc1nnc(Cc2ccc(F)cc2)s1`, which “activity change, negative = inhibition” value is on record?
A: 26.2% (inactive)

Q: Which Potency does the source give for `c1ccc2cc3c(NCCN4CCOCC4)ccnc3cc2c1` here?
A: 17.8 µM (active)

Q: How did the Potency turn out when `CC1(OC(=O)C2CCCC2)C(=O)C=C2C=C(c3ccc(C#N)cc3)OC=C2C1=O` (stereo not drawn) was run?
A: 20 µM (active)

Q: How did the “activity change, negative = inhibition” value turn out when `CCc1cnc2c(c1SCC(=O)c1ccccc1)c(=O)n(C)c(=O)n2C` was run?
A: 7.78% (inactive)

Q: For `CCC1(C)Cc2c(sc3[nH]c(=S)n(Cc4ccccc4)c(=O)c23)CO1` (stereo not drawn), which “activity change, negative = inhibition” value is on record?
A: -2.77% (inactive)

Q: `COc1c(O)cc2oc(-c3ccc(O)c(O)c3)cc(=O)c2c1O` was tested. Which Potency did it give?
A: 17.8 µM (active)

Q: `O=C(COc1ccccc1C(=O)Nc1ccccc1)Nc1cccc(F)c1` was tested. Which “activity change, negative = inhibition” value did it give?
A: 2.36% (inactive)

Q: For `Cc1ccc(-n2ncc3c(NCCCn4ccnc4)ncnc32)cc1Cl`, which “activity change, negative = inhibition” value is on record?
A: -5.38% (inactive)

Q: Which “activity change, negative = inhibition” value does the source give for `COc1ccc(CCn2c3c(c(=O)[nH]c2=S)CN(C(C)C)CN3)cc1OC` here?
A: 1.65% (inactive)

Q: How did the Potency turn out when `COc1cccc(/C=N/Nc2ccc(S(=O)(=O)Nc3ccccc3C(=O)O)cc2[N+](=O)[O-])c1O` was run?
A: 79.4 µM (active)

Q: For `CN(N=O)c1ccc(C=C2c3ccccc3-c3ccccc32)cc1`, which “activity change, negative = inhibition” value is on record?
A: -19.3% (inactive)

Q: `Cc1c(CCO)sc[n+]1CC(=O)c1ccc2ccccc2c1` was tested. Which “activity change, negative = inhibition” value did it give?
A: -4.18% (inactive)

Q: For `Cc1cc(C)cc(NC(=O)CSc2nc(=O)n(CCN3CCOCC3)c3c2CCC3)c1`, which “activity change, negative = inhibition” value is on record?
A: -3.17% (inactive)

Q: For `Cc1ccc(NC2=C(c3ccc(C(F)(F)F)cc3)C(=O)c3ccccc32)cc1F`, which “activity change, negative = inhibition” value is on record?
A: 11% (inactive)

Q: With `CCOc1ccc(NC(=O)CSc2nnc3c(n2)[nH]c2ccc(S(=O)(=O)N4CCOCC4)cc23)cc1` as the molecule, how does the “activity change, negative = inhibition” value read?
A: -18% (inactive)

Q: `COc1cc2nc(N3CCCN(C)CC3)nc(NC(C)C)c2cc1OC` was tested. Which “activity change, negative = inhibition” value did it give?
A: -7.37% (inactive)

Q: `CN(C(=O)CSc1nc2ccc(NC(=O)COc3ccccc3)cc2s1)c1ccccc1` was tested. Which “activity change, negative = inhibition” value did it give?
A: 3.32% (inactive)

Q: With `Cc1ccc(Cn2cnc3c(cnn3C(C)(C)C)c2=O)c(F)c1` as the molecule, how does the “activity change, negative = inhibition” value read?
A: -14.4% (inactive)

Q: Which Potency does the source give for `CC(=O)Nc1ccc2nc(SCCOc3cc(C)cc(C)c3)sc2c1` here?
A: inactive

Q: Which “activity change, negative = inhibition” value does the source give for `S=c1[nH]nc(-c2cc(-c3ccsc3)n[nH]2)n1-c1ccccc1` here?
A: -2.28% (inactive)

Q: Which “activity change, negative = inhibition” value does the source give for `OC(Cc1ccc2ccccc2n1)c1ccc(Cl)c(Cl)c1` (stereo not drawn) here?
A: -4.3% (inactive)

Q: With `Cn1nnc2c(N3CCN(c4ccccc4)CC3)ncnc21` as the molecule, how does the “activity change, negative = inhibition” value read?
A: -13.6% (inactive)

Q: For `CCOC(=O)C1CCN(C(c2ccc(F)cc2)c2sc3nc(-c4ccco4)nn3c2O)CC1` (stereo not drawn), which “activity change, negative = inhibition” value is on record?
A: 19.6% (inactive)
